Experimental data: PubChem BioAssay AID1159580 (chemical genetic matrix, 2015)
Among all 5,500 compounds or so, about 2,000 (36%) were called active. Roughly 18% stayed inconclusive and do not appear here. Cut-off read from the data, not from the text of the source: active = normalized growth mostly below about 0.91 (no sharp cut-off); inconclusive = no clear call, values can overlap the other calls; inactive = mostly above about 0.92. The list shows a part of the results.

Assay: chemical genetic growth profiling, strain panel (AID 1159580);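 note: tested at 20 µM; growth read once vehicle control cultures reached saturation at 30 °C; 1 = growth at the plate median or of vehicle wells; lower values mean less growth of the strain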
Conditions: S. cerevisiae deletion strains, growth OD

Measured: normalized growth

Cc1ccc(N=CN(C)C=Nc2ccc(C)cc2C)c(C)c1
inactive: locus YAL021C, strain ccr4, stronger effect = lower value 0.944 | locus YAL026C, strain drs2, stronger effect = lower value 0.962 | locus YAL030W, strain snc1, stronger effect = lower value 0.984 | locus YBL061C, strain skt5, stronger effect = lower value 0.986 | locus YBR009C, strain hhf1, stronger effect = lower value 0.926 | locus YBR023C, strain chs3, stronger effect = lower value 1 | locus YBR171W, strain sec66, stronger effect = lower value 0.971 | locus YBR231C, strain swc5, stronger effect = lower value 1 | locus YBR279W, strain paf1, stronger effect = lower value 0.983 | locus YCL011C, strain gbp2, stronger effect = lower value 0.965 | locus YCL016C, strain dcc1, stronger effect = lower value 0.971 | locus YCL061C, strain MRC1, stronger effect = lower value 0.952 | locus YCL069W, strain vba3, stronger effect = lower value 0.979 | locus YCR088W, strain abp1, stronger effect = lower value 0.99 | locus YDL005C, strain med2, stronger effect = lower value 0.987 | locus YDL040C, strain nat1, stronger effect = lower value 0.987 | locus YDR001C, strain nth1, stronger effect = lower value 0.979 | locus YDR069C, strain doa4, stronger effect = lower value 0.969 | locus YDR137W, strain rgp1, stronger effect = lower value 0.981 | locus YDR159W, strain sac3, stronger effect = lower value 0.974 | locus YDR195W, strain ref2 1.03 | locus YDR297W, strain sur2, stronger effect = lower value 0.977 | locus YDR334W, strain swr1, stronger effect = lower value 0.987 | locus YDR335W, strain msn5, stronger effect = lower value 0.966 | locus YDR392W, strain spt3, stronger effect = lower value 0.925 | locus YEL003W, strain gim4, stronger effect = lower value 0.957 | locus YEL037C, strain rad23, stronger effect = lower value 0.98 | locus YEL061C, strain CIN8 (second series), stronger effect = lower value 0.986 | locus YER015W, strain faa2, stronger effect = lower value 0.972 | locus YER016W, strain bim1, stronger effect = lower value 0.975 | locus YER111C, strain swi4, stronger effect = lower value 0.955 | locus YER155C, strain BEM2 (second series), stronger effect = lower value 1.01 | locus YFR010W, strain ubp6, stronger effect = lower value 0.987 | locus YGL167C, strain pmr1, stronger effect = lower value 0.98 | locus YGL173C, strain kem1, stronger effect = lower value 0.962 | locus YGL227W, strain vid30, stronger effect = lower value 0.988 | locus YGL240W, strain doc1, stronger effect = lower value 0.969 | locus YGL253W, strain hxk2, stronger effect = lower value 0.979 | locus YHR013C, strain ard1, stronger effect = lower value 0.943 | locus YHR027C, strain rpn1, stronger effect = lower value 0.975 | locus YHR030C, strain SLT2, stronger effect = lower value 0.999 | locus YHR079C, strain IRE1, stronger effect = lower value 1.01 | locus YHR142W, strain chs7, stronger effect = lower value 0.957 | locus YJL092W, strain hpr5, stronger effect = lower value 0.978 | locus YJL095W, strain BCK1 (second series), stronger effect = lower value 0.978 | locus YJL095W, strain BCK1, stronger effect = lower value 0.962 | locus YJL115W, strain asf1, stronger effect = lower value 0.966 | locus YJL129C, strain trk1, stronger effect = lower value 0.976 | locus YJL154C, strain vps35, stronger effect = lower value 0.987 | locus YJL164C, strain tpk1, stronger effect = lower value 0.97 | locus YJL166W, strain qcr8, stronger effect = lower value 0.974 | locus YJR066W, strain TOR1, stronger effect = lower value 0.962 | locus YKL160W, strain elf1, stronger effect = lower value 0.989 | locus YKR026C, strain gcn3, stronger effect = lower value 0.989 | locus YKR091W, strain srl3, stronger effect = lower value 0.983 | locus YLL001W, strain dnm1, stronger effect = lower value 0.998 | locus YLL026W, stronger effect = lower value 0.996 | locus YLL041C, strain sdh2, stronger effect = lower value 0.98 | locus YLR027C, strain aat2, stronger effect = lower value 0.98 | locus YLR113W, strain HOG1, stronger effect = lower value 0.988 | locus YLR221C, strain rsa3, stronger effect = lower value 0.941 | locus YLR258W, strain gsy2, stronger effect = lower value 0.98 | locus YLR262C, strain YPT6 (second series), stronger effect = lower value 0.962 | locus YLR320W, strain mms22, stronger effect = lower value 0.969 | locus YLR342W, strain FKS1, stronger effect = lower value 0.985 | locus YLR357W, strain rsc2, stronger effect = lower value 0.898 | locus YLR370C, strain arc18, stronger effect = lower value 0.985 | locus YLR384C, strain iki3, stronger effect = lower value 0.993 | locus YML120C, strain ndi1, stronger effect = lower value 0.975 | locus YMR058W, strain fet3, stronger effect = lower value 0.972 | locus YMR125W, strain sto1, stronger effect = lower value 1 | locus YMR129W, stronger effect = lower value 0.97 | locus YMR205C, strain PFK2, stronger effect = lower value 0.998 | locus YMR231W, strain pep5, stronger effect = lower value 0.995 | locus YNL071W, strain lat1, stronger effect = lower value 0.978 | locus YNL183C, strain NPR1, stronger effect = lower value 0.976 | locus YNL209W, strain ssb2, stronger effect = lower value 0.978 | locus YNL248C, strain rpa49, stronger effect = lower value 0.905 | locus YNL322C, strain KRE1 (second series), stronger effect = lower value 0.967 | locus YNR049C, strain mso1, stronger effect = lower value 0.948 | locus YOR001W, strain rrp6, stronger effect = lower value 0.984 | locus YOR070C, strain gyp1, stronger effect = lower value 0.975 | locus YOR080W, strain dia2, stronger effect = lower value 0.973 | locus YOR083W, strain WHI5, stronger effect = lower value 0.983 | locus YOR106W, strain vam3, stronger effect = lower value 0.95 | locus YOR231W, strain MKK1, stronger effect = lower value 0.994 | locus YOR265W, strain rbl2, stronger effect = lower value 0.991 | locus YOR270C, strain vph1, stronger effect = lower value 0.837 | locus YOR290C, strain snf2, stronger effect = lower value 0.949 | locus YPL051W, strain arl3, stronger effect = lower value 0.965 | locus YPL078C, strain atp4, stronger effect = lower value 0.97 | locus YPL106C, strain sse1, stronger effect = lower value 0.948 | locus YPL240C, strain hsp82, stronger effect = lower value 0.994 | locus YPL256C, strain CLN2, stronger effect = lower value 1.01
